In paper PMC4336329 (PLoS ONE, 2015):
Out of some 310,000 compounds screened, about 14,000 (4.5%) showed an effect of 50% or more. Effects have a minus sign here. This is one part of a sample in which strong results are shown more often than they occur.

Each compound was assayed against human ether-à-go-go-related gene (hERG) potassium channel (human, UniProt Q12809) (assay: primary screen, population patch clamp on CHO cells stably expressing hERG; higher = less effect of the substance).
Procedure: Briefly, Chinese hamster ovary (CHO) cells stably expressing the hERG channel were dislodged from tissue culture flasks and dispensed into PPC plates. […] During the recording, background leak currents were estimated by a 100 ms step to -80 mV from an initial holding potential of -70 mV and subtracted from the subsequent current measurement. The campaign was conducted in two phases using slight differences in recording protocol. In the first phase, the initial voltage pulse used a 100 ms step to -30 mV from a holding potential of -70 mV, a 2 s conditioning step to +25 mV, and a 2 s test step to -30 mV. During the second phase of the screen, the potential during the conditioning step was raised to +45 mV. In both phases of the campaign, a secondary voltage pulse was applied using the same parameters as the second phase initial pulse. The initial and secondary pulses were applied in the absence of compound, and upon application of 1 μM and 10 μM test concentrations. […]
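Further: peak tail current of the secondary pulse compared with the same well before compound.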

human ether-à-go-go-related gene (hERG) potassium channel, sequence (Q12809 whole entry, looked up): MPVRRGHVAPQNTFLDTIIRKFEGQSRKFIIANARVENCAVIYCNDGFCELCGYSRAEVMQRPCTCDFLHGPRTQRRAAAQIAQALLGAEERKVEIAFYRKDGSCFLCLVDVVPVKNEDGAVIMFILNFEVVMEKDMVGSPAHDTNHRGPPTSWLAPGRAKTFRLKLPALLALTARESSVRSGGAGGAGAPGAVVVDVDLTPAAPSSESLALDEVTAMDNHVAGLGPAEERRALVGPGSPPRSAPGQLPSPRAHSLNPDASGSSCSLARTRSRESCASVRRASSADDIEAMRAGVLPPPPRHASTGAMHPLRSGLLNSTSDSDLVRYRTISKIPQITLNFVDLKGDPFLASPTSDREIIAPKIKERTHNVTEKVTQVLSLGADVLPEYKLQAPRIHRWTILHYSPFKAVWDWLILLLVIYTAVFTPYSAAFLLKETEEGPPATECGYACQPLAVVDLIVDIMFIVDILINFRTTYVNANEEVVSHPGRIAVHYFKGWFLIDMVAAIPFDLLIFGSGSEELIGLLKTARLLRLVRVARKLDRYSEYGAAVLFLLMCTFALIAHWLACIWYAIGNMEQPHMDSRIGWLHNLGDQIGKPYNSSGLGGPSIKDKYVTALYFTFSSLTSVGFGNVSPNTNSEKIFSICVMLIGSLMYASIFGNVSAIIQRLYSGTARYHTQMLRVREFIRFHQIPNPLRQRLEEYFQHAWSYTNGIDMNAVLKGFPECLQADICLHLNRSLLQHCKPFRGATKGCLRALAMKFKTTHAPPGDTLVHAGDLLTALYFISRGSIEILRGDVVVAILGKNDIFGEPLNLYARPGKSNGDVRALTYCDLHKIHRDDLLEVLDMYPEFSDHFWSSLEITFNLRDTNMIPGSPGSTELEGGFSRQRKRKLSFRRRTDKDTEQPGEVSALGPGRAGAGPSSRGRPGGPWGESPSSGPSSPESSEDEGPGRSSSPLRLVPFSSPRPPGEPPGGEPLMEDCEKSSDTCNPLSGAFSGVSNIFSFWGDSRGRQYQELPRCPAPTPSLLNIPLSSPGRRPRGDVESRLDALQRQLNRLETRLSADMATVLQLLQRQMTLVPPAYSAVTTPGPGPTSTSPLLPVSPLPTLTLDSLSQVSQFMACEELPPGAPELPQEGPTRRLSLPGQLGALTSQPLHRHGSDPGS

SMILES	hERG current change (%, negative = inhibition) at 10uM [%]
N#Cc1ccccc1Sc1ccccc1C(=O)NCC(c1ccco1)N1CCCCC1 (stereo not shown)	-19
S=C(Nc1ccccc1Oc1ccccc1)NC1CCCC1	-0.79
Cn1c(=O)n(Cc2ccco2)c(=N)c2c3c(sc21)CCC3	-64.8
O=C(NC(=O)c1ccccc1)NC1(C(F)(F)F)OCCO1	2.65
O=C(CCC1CCCN(Cc2ccc(O)c(Cl)c2)C1)NCc1ccccc1F (stereo not shown)	-43.2
CCN(CC)S(=O)(=O)c1cc(NC(=O)Cn2cnc3ccccc3c2=O)ccc1C	-54.8
Cc1ccc2cc(CCNC(=O)c3ccc4c(c3)OCO4)c(=O)[nH]c2c1C	4.17
CCCCNC(=O)CN(CCc1ccccc1)S(C)(=O)=O	-12.6
O=C(O)C12C3CCCC1C32c1ccccc1 (stereo not shown)	21.7
CCOC(=O)Nc1ccc(C(=O)c2ccncc2)cc1	14.7
COc1ccc(-n2c(Cc3cccn3C)nnc2SCC(=O)Nc2nc(C)cs2)cc1	-6.16
Nc1ccc(C(=O)N2CCCC2)cc1CS(=O)(=O)c1ccc(Cl)cc1	-4.18
Cc1cc(OCCN2CCCC2)ccc1C(C)C	-22.5
Cc1c(C=O)c2ccccc2n1CC(=O)NCc1ccc2c(c1)OCO2	21.8
CC1(CCc2ccccc2)NC(=O)N(Cc2nnc(-c3ccccc3Br)o2)C1=O (stereo not shown)	-26
Cc1ccc(C(=O)OCC(=O)Nc2cc(C(C)(C)C)nn2-c2ccccc2)c(O)c1	-8.07

SMILES	hERG current change (%, negative = inhibition) at 10uM [%]
CCC1CCCCN1Cc1ccc(CNC(=O)CCc2nnc3ccc(N4CCCCC4)nn23)o1 (stereo not shown)	18.2
COc1ccccc1C(=O)Nc1cc(C)on1	7.07
O=C1CCN(Cc2ccc(Cl)cc2)N1	10.8
NC(=O)C1(N2CCCCC2)CCN(CC(=O)Nc2ccc(Oc3ccccc3)cc2)CC1	-67.8
CCN1CCN(CC(O)COCCOc2ccc(Br)cc2)CC1.Cl (stereo not shown)	-12.3
CCCn1c(N)c(C(=O)CSc2nnc(Cc3cccs3)n2C2CC2)c(=O)n(C)c1=O	-0.534
CN(CCc1ccccc1)C1CCCN(S(=O)(=O)c2cccc(F)c2)C1 (stereo not shown)	-48.1
NC1=NC[C@H](Cc2ccc(O)cc2)N1CCCCC1CCCCC1	-50.2
COc1ccc(N(CC(=O)NCc2cccc(OC)c2)S(=O)(=O)c2c(C)noc2C)cc1	-41.1
CCCC(=O)N1CCC(CCC(=O)NC2CC2)CC1	7.63
CN(C(=O)CSc1nc2ccc(Br)cc2c(=O)n1Cc1ccco1)C1CCS(=O)(=O)C1 (stereo not shown)	-79.6
Cc1ccccc1C(=O)Nc1ccccc1N1CCCCC1	8.11
O=C(CN1CCCC1)NN=C(c1ccccc1)c1ccccc1	-68.3
CCCc1c(C)c2cc(C)ccc2[nH]c1=O	-25.3
CCN1C(=O)C2(C(C(=O)c3ccc(C)o3)=C(O)C(=O)N2CCCN2CCOCC2)c2ccccc21 (stereo not shown)	0.0517
